Screens from PubChem.
AmpC nodet inh: inhibitors of E. coli AmpC beta-lactamase without detergent; 71,000 tested, 1.8% active; Potency, µM (top dose mostly 28.7 µM), for the others: top-dose activity change, negative = inhibition; P00811; AmpC nitrocefin hydrolysis, absorbance 480 nm, no detergent; further: % of control where 0% means no effect
Target sequence (P00811 whole entry, looked up): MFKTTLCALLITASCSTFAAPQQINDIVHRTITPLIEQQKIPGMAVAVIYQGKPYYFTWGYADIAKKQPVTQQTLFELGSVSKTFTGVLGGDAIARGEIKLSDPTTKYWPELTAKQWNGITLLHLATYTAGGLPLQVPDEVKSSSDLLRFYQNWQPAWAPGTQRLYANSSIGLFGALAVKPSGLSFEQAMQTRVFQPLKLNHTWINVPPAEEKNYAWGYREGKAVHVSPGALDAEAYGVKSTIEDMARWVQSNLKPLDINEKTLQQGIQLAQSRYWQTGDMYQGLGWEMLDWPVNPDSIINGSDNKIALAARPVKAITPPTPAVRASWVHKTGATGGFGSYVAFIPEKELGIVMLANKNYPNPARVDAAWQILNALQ
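Enzyme, pH 7.0 phosphate. Compound titrations were pre-incubated with AmpC for 15 min at room temperature before nitrocefin (stock 800 uM) addition; product formation was recorded at 480 nm every 20 s for 4 min.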
Prx2 Sm inh: blocks S. mansoni peroxiredoxin 2 enzymatic activity. S. mansoni Prx2 activity coupled to TGR/GSH (TGR is thioredoxin glutathione reductase), NADPH fluorescence loss, qHTS. Potency, µM. 65,000 tested, 0.07% active. AID 448
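Prx2 inhibition was measured as reduced NADPH consumption when electrons flowed from NADPH through TGR and glutathione to Prx2 and H2O2. Plates were read kinetically over 8 min; enzyme reagents were held at 4 deg C during dispensing.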
LT uptake inh: blocks cellular internalization of anthrax lethal toxin. Cells, anthrax lethal toxin internalization, FRET ratio (460/530). Potency, µM (series often up to 40 µM), without a hit: top-dose activity change, negative = inhibition, hits mostly inhibitors. 70,000 tested, 0.67% active. AID 912; further: on the % scale 0 is the no-effect control and ±100 the full control effect; nearly all actives have a fitted effect of over 50% in size
AmpC det inh: AmpC beta-lactamase inhibition, detergent assay. purified AmpC, nitrocefin hydrolysis with detergent. Potency, µM (series often up to 28.7 µM), for inactives: at the highest dose activity change, negative = inhibition. 71,000 tested, 0.09% active; active means well fitted curve in the direction sought with a large enough effect; inconclusive means small, poorly fitted or top-dose-only effect; further: on the % scale 0 is the no-effect control and ±100 the full control effect
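E. coli AmpC (5.3 nM) in 20 mM phosphate pH 7.0 with 0.01% Triton X-100, preincubated 15 min RT with compound; nitrocefin (2 uL of 800 uM stock) hydrolysis followed by 480 nm absorbance every 20 s over 4 min.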
An asterisk follows results filed as active; ! = not confirmed by another sample; [ ] = another dose, or the depositor's remark. The list is not random: actives were taken first. Their share in the collection is about 2.6%. Unless noted, the call rests on the fitted dose curve. Potency means the concentration at half of the fitted maximal effect.

For O=c1c(-c2ccc(Cl)cc2)nc2cnc(N3CCNCC3)nc2n1CCc1ccccc1 the results were AmpC nodet inh 61.6%, Prx2 Sm inh >57, LT uptake inh -6.3% and AmpC det inh -3.5%.
`COc1ccc(OC)c(CN2C(=O)c3ccccc3C2C(=O)NCc2cccnc2)c1` (configuration not stated) gave AmpC nodet inh 3.98µM*[single pt active], Prx2 Sm inh >57, LT uptake inh 0.9% and AmpC det inh 11.4%.
COc1cccc2cc3c(=O)n(-c4ccccc4)nc-3oc12 was read as AmpC nodet inh 3.16µM*[single pt active], Prx2 Sm inh >57, LT uptake inh 6.7% and AmpC det inh 10.6%.
Screening CCn1c2ccccc2c2cc(NC(=O)c3ccco3)ccc21 returned AmpC nodet inh -5.0%, LT uptake inh 12.6µM* and AmpC det inh 8.0%.
COc1ccccc1NC(=O)NCCN1C(=O)C2C3C=CC(C3)C2C1=O (configuration not stated) was read as AmpC nodet inh 3.98µM*[single pt active], Prx2 Sm inh >57, LT uptake inh -1.0% and AmpC det inh 10.9%.
`COC(=O)c1cc2sccc2n1CC(=O)N1CCCc2ccccc21` gave AmpC nodet inh 14.6%, Prx2 Sm inh >57, LT uptake inh 10µM* and AmpC det inh -5.7%.
`Cc1ccc(C2CC(=O)N3CN(c4ccc(Br)cc4)CSC3=C2C#N)o1` (configuration not stated) gave AmpC nodet inh 12.6µM*[single pt active], Prx2 Sm inh >57, LT uptake inh inconclusive and AmpC det inh -5.8%.
CCOC(=O)c1ccc(NC(=O)C2CCN(S(=O)(=O)CC)CC2)cc1 was read as AmpC nodet inh 25.2%, Prx2 Sm inh >57, LT uptake inh 8.6% and AmpC det inh -4.9%.
For C/C(=C\COc1cc(=O)[nH]c2ccccc12)CC[C@@H](O)C(C)(C)O the results were AmpC nodet inh 23.6%, Prx2 Sm inh >57, LT uptake inh inconclusive and AmpC det inh -0.7%.
Nc1nn(S(=O)(=O)c2cccc3nsnc23)cc1-c1ccc(Br)cc1 was read as AmpC nodet inh 12.6µM*[single pt active], Prx2 Sm inh >57, LT uptake inh inconclusive and AmpC det inh -6.4%.
`O=C(NCc1cccs1)c1cc2c(s1)-c1ccccc1OC2` gave AmpC nodet inh 15.8µM*, Prx2 Sm inh >57, LT uptake inh inconclusive and AmpC det inh 10.5%.
Screening CC(=O)OCC1=C(C(=O)O)N2C(=O)[C@@H](NC(=O)Cc3cccs3)[C@@H]2SC1 returned AmpC nodet inh -8.5%[12.8 µM], Prx2 Sm inh >57, LT uptake inh -2.7%[3.58 µM] and AmpC det inh -7.6%[12.8 µM].
Screening C=CCCC#N returned AmpC nodet inh -4.8%, LT uptake inh -3.4% and AmpC det inh 7.5%.
For NC(=O)CN1C[C@@H](O)CC1=O the results were AmpC nodet inh 17.9%, Prx2 Sm inh >57, LT uptake inh 2.2% and AmpC det inh -4.1%.
Screening O=C(C1CC(c2ccc(F)cc2)=NO1)N1CCc2ccccc2C1 (configuration not stated) returned AmpC nodet inh 3.98µM*[single pt active], Prx2 Sm inh >57, LT uptake inh inconclusive and AmpC det inh 11.8%.
CSc1nc2nc(C)cc(-c3ccccc3)n2n1 was read as AmpC nodet inh 11.6%, Prx2 Sm inh >57, LT uptake inh 5.1% and AmpC det inh -5.6%.
Cc1cc2n(n1)C(c1ccsc1)Nc1ccccc1-2 (configuration not stated) was read as AmpC nodet inh 10.3%, Prx2 Sm inh >57, LT uptake inh -7.9% and AmpC det inh -5.3%.
`COC(=O)c1cc(NC2c3ccccc3C(=O)N2c2cccnc2)cc(C(=O)OC)c1` (configuration not stated) gave AmpC nodet inh 3.98µM*[single pt active], Prx2 Sm inh >57, LT uptake inh 4.9% and AmpC det inh 12.6%.
`CC1(C(=O)NCc2cccnc2)CCC(=O)N1CCc1ccccc1` (configuration not stated) gave AmpC nodet inh 3.98µM*[single pt active], Prx2 Sm inh >57, LT uptake inh -8.1% and AmpC det inh 16.0%.
For Cc1cccc(-c2nc(CS(=O)CC(=O)N3CCCCC3)c(C)o2)c1 (configuration not stated) the results were AmpC nodet inh 3.98µM*[single pt active], Prx2 Sm inh >57, LT uptake inh -3.1% and AmpC det inh 16.5%.
O=c1cc(N2CCc3ccccc3C2)[nH]c(=O)n1-c1ccc(Br)cc1 was read as AmpC nodet inh 15.8µM*[single pt active], Prx2 Sm inh >57, LT uptake inh 7.8% and AmpC det inh -4.2%.
